KB-3-1 tox – qHTS assay for MDR1-selective chemotherapeutics: Primary screen using the parental adenocarcinoma cell KB-3-1 | KB-3-1 viability, CellTiter-Glo ATP luminescence, 72 h | Potency, µM (highest dose often 46.1 µM), most hits filed as cytotoxic | hit rate 1.4% among 400,000 | AID 1347075, 2019; also: % is scaled to controls: 0 for no effect and ±100 for the full control effect; nearly all actives have a fitted effect of over 60% in size
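Screening of KB-3-1 cells (DMEM, 10% FBS, phenol-red free) ran from lowest to highest compound concentration; after 72 h at 37 °C viability was read luminescently and curves fitted.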
HT1080 IDH1KD tx – qHTS for induction of synthetic lethality in tumor cells producing 2HG: qHTS for the HT-1080-IDH1KD cell line. HT-1080 IDH1 knockdown viability, ATP luminescence, 48 h. Potency, µM (top dose mostly 46.1 µM), for inactives: top-dose activity, negative = toxicity, hits mostly cytotoxic. hit rate 2% among 360,000;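 also: 0% = DMSO wells and -100% = cell-free medium wells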
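IDH1KD HT-1080 cells, 750/well, RPMI + 5% FBS; compound pinned after 2 h settling; 48 h, 37 °C; CellTiter-Glo luminescence; % activity normalised to DMSO and no-cell wells; curves fitted, classed by r2 and efficacy.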
ATXN viability – Viability Counterscreen for Primary qHTS for Inhibitors of ATXN expression; S2 cells (HEK-293 line with an ATXN2-luciferase reporter) viability, CellTiter-Fluor protease fluorescence, 24 h; Potency, µM (titrated, usually from 56.7 µM), usual class: cytotoxic; hit rate 0.49% among 400,000; AID 651635, 2014; also: nearly all actives have a fitted effect of over 40% in size
HT1080-NT tox – qHTS for induction of synthetic lethality in tumor cells producing 2HG: qHTS for the HT-1080-NT fibrosarcoma cell line. Potency, µM (titrated, usually from 46.1 µM), inactives show at the highest dose activity, negative = less viability, actives largely listed as cytotoxic. hit rate 1.6% among 360,000. HT-1080-NT fibrosarcoma viability, CellTiter-Glo ATP luminescence, 48 h;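 also: NT is the 2HG producing partner of a matched IDH1 knockdown line; 0% = DMSO-treated cells and -100% = media-only wells without cells; nearly all actives have a fitted effect of over 55% in size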
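Fibrosarcoma NT cells, 750 per well in 5% FBS RPMI, were exposed to compound for 48 hours. Viability: CellTiter-Glo luminescence.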
ATXN2 expr inh – Primary qHTS for Inhibitors of ATXN expression; HEK-293 ATXN2-luciferase reporter, luminescence, 24 h; Potency, µM (doses to about 57 µM), inactives show at the top dose activity change, negative = inhibition, most hits filed as inhibitors; hit rate 0.72% among 360,000; also: % is scaled to controls: 0 for no effect and ±100 for the full control effect; nearly all actives have a fitted effect of over 55% in size
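qHTS (up to 57 uM final) was run with 24 h compound exposure of reporter cells at 37 °C. Each well was multiplexed: SteadyGlo luminescence measured ATXN2-luciferase expression after a fluorogenic Gly-Phe-AFC viability readout (25 uM final).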
KB-V1 cytotox – qHTS assay for MDR1-selective chemotherapeutics: Primary screen using the drug-selected MDR subline cells KB-V1. KB-V1 MDR cells viability, CellTiter-Glo, 72 h. Potency, µM (highest dose often 46.1 µM), hits mostly cytotoxic. hit rate 3.4% among 400,000. AID 1347076, 2019; also: % is scaled to controls: 0 for no effect and ±100 for the full control effect; nearly all actives have a fitted effect of over 60% in size
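Compound-treated KB-V1 multidrug-resistant cells, 72 h, 37 degrees C; viability by CellTiter-Glo. Fitted qHTS curves give the values.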
* hit, by the source's call; ! = not active in a repeat. A selection: hits, their analogues and other compounds. The true share with any hit is near 6.2%. Calls follow the shape of the dose curve; as a rule, active = well fitted curve in the direction sought with a large enough effect; inconclusive = small, poorly fitted or top-dose-only effect, or another doubt; inactive = no such curve, though single readings can be large; an effect the other way counts as inactive or inconclusive. Potency is read from the fitted curve at half-maximal effect.

Results for OC1CCC(Nc2ccn3nc(-c4cccc(OCc5ccccc5)c4)cc3n2)CC1 (stereo not given) ?
KB-3-1 tox: inactive; HT1080 IDH1KD tx: inconclusive; ATXN viability: inconclusive; HT1080-NT tox: inconclusive; ATXN2 expr inh: -5.1%; KB-V1 cytotox: inactive

What do the screens show for `CC(O)(CS(=O)(=O)c1ccccc1)C(=O)Nc1ccc(C(F)(F)F)cc1` (stereo not given)?
KB-3-1 tox: inactive; HT1080 IDH1KD tx: -21.6%; ATXN viability: inactive; HT1080-NT tox: inconclusive; ATXN2 expr inh: -18.1%; KB-V1 cytotox: 14.6µM*

How did CC(=NCc1ccc2c(c1)OCO2)c1c(O)n(C)c(=O)n(C)c1=O do in these assays?
KB-3-1 tox: 8.2µM*; HT1080 IDH1KD tx: -25.6%; ATXN viability: inactive; HT1080-NT tox: 2.51µM*; ATXN2 expr inh: -13.9%; KB-V1 cytotox: 20.6µM*

How did O=C1NCN(c2ccccc2)C12CCN(C(c1ccccc1OC(F)(F)F)c1nnnn1-c1ccc3c(c1)OCCO3)CC2 (stereo not given) do in these assays?
KB-3-1 tox: inconclusive; HT1080 IDH1KD tx: inconclusive; ATXN viability: 22.4µM*; HT1080-NT tox: inconclusive; ATXN2 expr inh: 0.0%; KB-V1 cytotox: inactive

What do the screens show for `O=C(NC(c1cccnc1)C(F)(F)F)c1cnn(-c2nccc(-c3cccs3)n2)c1C1CC1` (stereo not given)?
ATXN viability: inactive

Results for C=C(C)CSc1nnc([C@@H](N)Cc2c[nH]c3ccccc23)o1 ?
KB-3-1 tox: inactive; HT1080 IDH1KD tx: 1.8%; ATXN viability: inconclusive; HT1080-NT tox: 13.0%; ATXN2 expr inh: -0.4%; KB-V1 cytotox: inactive

What do the screens show for `Cc1[nH]nc2ccc(-c3cncc(OC[C@@H](N)Cc4c[nH]c5ccccc45)c3)cc12`?
KB-3-1 tox: inconclusive; HT1080 IDH1KD tx: 10.3µM*; HT1080-NT tox: 18.4µM*; ATXN2 expr inh: 2.24µM*; KB-V1 cytotox: 25.9µM*

Results for CCC(=Nc1ccc(OC)cc1OC)c1c(O)n(C)c(=O)n(C)c1=O ?
KB-3-1 tox: inconclusive; HT1080 IDH1KD tx: inconclusive; ATXN viability: inactive; HT1080-NT tox: -18.3%; ATXN2 expr inh: -13.8%; KB-V1 cytotox: inconclusive

How did CCC(=NCc1cc(OC)cc(OC)c1)c1c(O)n(C)c(=O)n(C)c1=O do in these assays?
KB-3-1 tox: inconclusive; HT1080 IDH1KD tx: 1.2%; ATXN viability: inactive; HT1080-NT tox: 8.5%; ATXN2 expr inh: -23.6%; KB-V1 cytotox: 7.31µM*

What do the screens show for `C[C@]12CCC(=O)C=C1C=CC1C2CC[C@@]2(C)C1CC[C@@H]2O` (stereo not given in full)?
KB-3-1 tox: inconclusive; HT1080 IDH1KD tx: -0.3%; ATXN viability: inactive; HT1080-NT tox: 0.2%; ATXN2 expr inh: -8.9%; KB-V1 cytotox: 3.66µM*

What do the screens show for `Cc1ccccc1C1=NCC(=O)N(CC(=O)NCc2ccco2)c2sc3c(c21)CCCC3`?
KB-3-1 tox: inactive; HT1080 IDH1KD tx: -18.9%; ATXN viability: inconclusive; HT1080-NT tox: 0.0%; ATXN2 expr inh: inconclusive; KB-V1 cytotox: 18.4µM*

How did C[C@]12Cc3cn[nH]c3C[C@@H]1CC[C@@H]1[C@H]2CC[C@@]2(C)[C@H]1CC[C@]2(C)O do in these assays?
ATXN2 expr inh: -11.4%

How did COc1ccc(OC)c(C2C(C#N)=C(N)Oc3c2c(C)nn3-c2cccc(Cl)c2)c1 (stereo not given) do in these assays?
KB-3-1 tox: 23.1µM*; HT1080 IDH1KD tx: inconclusive; ATXN viability: inactive; HT1080-NT tox: inconclusive; ATXN2 expr inh: -2.2%; KB-V1 cytotox: inactive

Results for CCOC(=O)[C@]12Cc3cc(C)ccc3[C@H]1N(Cc1ccccc1)C(=O)c1cc(F)c(F)cc12 ?
KB-3-1 tox: 3.26µM*; HT1080 IDH1KD tx: inconclusive; ATXN viability: 15.8µM*; HT1080-NT tox: inconclusive; ATXN2 expr inh: 17.8µM*; KB-V1 cytotox: inactive

Results for CCN1C(=O)c2ccccc2Sc2ccc(NC(=O)Nc3ccc(Br)c(C)c3)cc21 ?
KB-3-1 tox: inactive; ATXN viability: inconclusive; ATXN2 expr inh: inconclusive; KB-V1 cytotox: inconclusive

How did Cc1cccn2c(=O)c3cc(C(=O)N4CCC5(CC4)OCCO5)n(C)c3nc12 do in these assays?
KB-3-1 tox: 3.26µM*; HT1080 IDH1KD tx: 13µM*; ATXN viability: inactive; HT1080-NT tox: 16.4µM*; ATXN2 expr inh: -8.6%; KB-V1 cytotox: 3.66µM*

What do the screens show for `COC(=O)[C@H]1[C@@H](OC(=O)c2ccccc2)C[C@@H]2CC[C@H]1N2C`?
ATXN viability: inactive

Results for CCC1(OC(=O)CN)C(=O)OCc2c1cc1n(c2=O)Cc2cc3ccccc3nc2-1 (stereo not given) ?
KB-3-1 tox: inconclusive; HT1080 IDH1KD tx: 0.731µM*; HT1080-NT tox: 1.03µM*; ATXN2 expr inh: 0.0095µM*; KB-V1 cytotox: inconclusive

How did Cc1ccc(OCC(=O)Nc2ccc(Cl)cc2C(=O)c2ccccc2)c(Br)c1 do in these assays?
KB-3-1 tox: inactive; ATXN viability: inactive; ATXN2 expr inh: 0.0%; KB-V1 cytotox: inactive

How did Nc1ccc(N=Nc2ccccc2)cc1 do in these assays?
KB-3-1 tox: inactive; HT1080 IDH1KD tx: -14.0%; ATXN viability: 22.4µM*!; HT1080-NT tox: -11.6%; ATXN2 expr inh: 0.0%; KB-V1 cytotox: inactive

What do the screens show for `COc1ccc(-n2nnnc2C(c2ccccc2OC(F)(F)F)N2CCC3(CC2)C(=O)NCN3c2ccccc2)cc1` (stereo not given)?
KB-3-1 tox: inconclusive; HT1080 IDH1KD tx: 16.4µM*; HT1080-NT tox: inconclusive; ATXN2 expr inh: inconclusive; KB-V1 cytotox: inconclusive

Results for CCOC(=O)[C@]12Cc3cc(OC)ccc3[C@H]1N(Cc1ccccc1)C(=O)c1ccccc12 ?
KB-3-1 tox: inconclusive; HT1080 IDH1KD tx: 0.5%; ATXN viability: inconclusive; HT1080-NT tox: -2.3%; ATXN2 expr inh: inconclusive; KB-V1 cytotox: inconclusive

What do the screens show for `NC(N)=Nc1ccc2[nH]c3c(c2c1)C[C@@]1(O)[C@H]2Cc4ccc(O)c5c4[C@@]1(CCN2CC1CC1)[C@H]3O5`?
KB-3-1 tox: inconclusive; HT1080 IDH1KD tx: 16.4µM*; ATXN viability: inconclusive; HT1080-NT tox: 14.6µM*; ATXN2 expr inh: -10.1%; KB-V1 cytotox: inactive

Source: PubChem
